# Results from PubChem BioAssay (NCATS).
# Where “and” joins values, the source holds several entries; their conditions need not be identical. Identical values can stand only once. Values without a mark were called inactive. Results filed as inconclusive are left out. A call without a number means that no potency is given here. Calls of active or inactive are those of the source. Unless noted, calls come from the whole dose curve; as a rule, active = well fitted curve in the direction sought with a large enough effect; inconclusive = small, poorly fitted or top-dose-only effect, or another doubt; inactive = no such curve, though single readings can be large; an effect the other way counts as inactive or inconclusive.
# Experiments:
# [1] = Cell Viability - BJ (AID 421; calls by dose curve;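 note: potency is the fitted concentration of half-maximal effect; cells exposed to compound for 40 hours at 37 °C before readout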); conditions: BJ fibroblast viability, qHTS
# Summary of the method: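 Cytotoxicity as drop in intracellular ATP (CellTiter-Glo, 20 min RT) after 40 hr compound exposure of BJ fibroblasts at 37 °C. Titrations scaled between DMSO and 100 uM tamoxifen, Hill-fitted for AC50.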
# [2] = Cell Viability - Hek293 (AID 427;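 active = compounds whose dose-response curve shows a full or clear partial loss of cell viability, called from curve shape rather than a numeric limit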;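 note: potency is the fitted concentration of half-maximal effect; cells exposed to compound for 40 hours at 37 °C before reading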); conditions: qHTS
# Summary of the method: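 Luminescent ATP content (CellTiter-Glo, 20 min at room temperature) was measured after a 40 hr, 37 °C compound exposure of HEK293 cells. AC50 values came from Hill-equation fits of qHTS concentration-response data normalized to DMSO and 100 uM tamoxifen.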
# [3] = Cell Viability - HepG2 (AID 433; calls by dose curve;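 note: potency is the fitted concentration of half-maximal effect; potency for ATP loss meaning cytotoxicity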); conditions: qHTS
# Summary of the method: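 Read-out is luciferase-based quantitation of cellular ATP as a measure of viable HepG2 cells after 40 h treatment at 37 °C. Signal decrease is scaled between DMSO-only and 100 uM tamoxifen controls, with AC50 fitted by the Hill equation.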
# [4] = Cell Viability - MRC5 (AID 434; calls by dose curve;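 note: potency is the fitted concentration of half-maximal effect; cells exposed to compound for 40 hours at 37 °C; potency reflects cytotoxicity seen as loss of intracellular ATP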); conditions: MRC5 lung fibroblast viability, qHTS
# Summary of the method: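 AC50 values come from Hill-equation fits of intracellular ATP loss, measured by CellTiter-Glo luminescence. Normal lung fibroblasts (MRC5) had 40 hr compound treatment at 37 C, normalized between DMSO and 100 uM tamoxifen.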
# [5] = Cell Viability - SK-N-SH (AID 435; calls by dose curve;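 note: potency is the fitted concentration of half-maximal effect; compound exposure lasted 40 h at 37 °C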); conditions: SK-N-SH neuroblastoma cell viability qHTS
# Summary of the method: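 Luminescent ATP signal served as the viability read-out after 40 hours of compound treatment of human neuroblastoma SK-N-SH cells. Concentration-response data, scaled between DMSO and 100 uM tamoxifen, gave AC50 values by standard Hill modeling.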
# [6] = biological target: Mitogen-activated protein kinase 10 (Mus musculus) (UniProt Q61831); experiment: JNK3 AlphaScreen Assay (AID 530; active = well fitted curve in either direction with a large enough effect, not every such curve was filed as active;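 note: kinase came from lysate of stimulated human HepG2 cells; signal reports phosphorylation of biotinylated GST-cJun 1-79 at Ser73 with 10 µM ATP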)
# Summary of the method: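 Kinase buffer: 20 mM Tris-HCl pH 7.6, 10 mM MgCl2, 1 mM DTT, 0.1 mM Na3VO4, 0.01% Tween-20; ATP 10 uM. Substrate biotin-GST-cJun(1-79), enzyme from activated HepG2 lysates. Detection by Ser73 phospho-antibody AlphaScreen.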
# [7] = Cell Viability - N2a (AID 540); conditions: N2a mouse neuroblastoma cell viability; at 92.2 µM (top of the series);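 note: cells exposed to compound for 40 h at 37 °C; nearly all actives have a fitted effect of over 45% in size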
# Summary of the method: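 In this qHTS cytotoxicity screen, ATP-dependent luciferase luminescence reports viable N2a cells after a 40 hr compound exposure in complete culture medium. Potencies are AC50 values from standard Hill equation fits.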
# [8] = Cell Viability - NIH 3T3 (AID 541); conditions: NIH 3T3 cell viability, qHTS; activity change, negative = cytotoxicity: at 92.2 µM (top of the series); note: nearly all actives have a fitted effect of over 25% in size
# Summary of the method: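 In this cytotoxicity screen, acute toxicity is scored as an ATP drop measured by CellTiter-Glo in NIH 3T3 fibroblasts following a 40 hr, 37 °C incubation with compound.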
# [9] = Cell Viability - HUV-EC-C (AID 542); note: nearly all actives have a fitted effect of over 35% in size
# Summary of the method: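 Concentration-dependent ATP loss in HUV-EC-C cells is the measure. Exposure lasts 40 hr at 37 °C; luminescence follows CellTiter-Glo addition, and Hill fits give AC50.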
# [10] = Cell Viability - SH-SY5Y (AID 544); conditions: SH-SY5Y neuroblastoma cell viability; viability change, negative = cytotoxic: at 92.2 µM (top of the series); note: potency is the fitted concentration of half-maximal effect; nearly all actives have a fitted effect of over 55% in size
# Summary of the method: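 Quantitative HTS in SH-SY5Y neuroblastoma cells, 40 hr treatment at 37 °C, ATP content by luciferase luminescence; AC50 from Hill fits.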
# [11] = Cell Viability - Renal Proximal Tubule (AID 545); conditions: renal proximal tubule cells viability; at 91.7 µM (top of the series), primary cells of rat origin unless noted; note: nearly all actives have a fitted effect of over 40% in size
# Summary of the method: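 Luminescent ATP signal (CellTiter-Glo) served as the viability read-out after 40 hr compound exposure of freshly isolated rat proximal tubule cells at 37 °C. Concentration-dependent ATP loss was fitted with the Hill equation to give AC50.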
# [12] = Cellular Toxicity (caspase-3) HepG2 (AID 654);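 note: cells exposed to compound for 16 hours before reading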
# Summary of the method: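 Concentration-response AC50 values reflect caspase-3/7 induction in HepG2 cells after 16 hours of compound exposure, quantified by luminescence from liberated aminoluciferin and referenced to 100 uM tamoxifen as full stimulation.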
# [13] = Cellular Toxicity (caspase-3) Jurkat (AID 655); conditions: Jurkat caspase-3 activation, luminescence, DMSO = 0%, tamoxifen = 100%; at 92.2 µM (top of the series);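 note: cells exposed to compound for 16 h at 37 °C before reading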
# Summary of the method: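 5000 Jurkat cells/well; compound 16 hr, 37 °C; Caspase-Glo 3/7 added, 20 min RT; luminescence read. Norm: DMSO = 0%, tamoxifen 100 uM = 100%. AC50, Hill model.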
# [14] = Cellular Toxicity (caspase-3) HUV-EC-C (AID 656)
# Summary of the method: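 qHTS; HUV-EC-C, 1000 cells/well; 5 hr settle, 16 hr cmpd, 37°C; Caspase-Glo 3/7, 20 min RT; luminescence. Norm: DMSO = 0%, tamoxifen 100 uM = 100%. Hill-fit AC50.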
# [15] = Cellular Toxicity (caspase-3) SHSY5Y (AID 657)
# Summary of the method: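 qHTS, SH-SY5Y, 1500 cells/well, 5 h pre-incubation 37 °C; compound 16 h 37 °C; Caspase-Glo 3/7 1 h RT; luminescence. Norm.: DMSO = 0, 10 uM staurosporine = 100%. Hill fit → AC50.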
# [16] = Cellular Toxicity (caspase-3) BJ (AID 658)
# Summary of the method: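 Caspase-Glo 3/7 luminescence, read 1 hr after reagent at room temperature, in normal BJ fibroblasts exposed 16 hours at 37 °C. AC50 values from Hill-equation concentration-response, scaled between DMSO basal and 10 uM staurosporine as 100%.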
# [17] = Cellular Toxicity (caspase-3) MRC-5 (AID 659)
# Summary of the method: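 Luminescent Caspase-Glo 3/7 read-out (1 h, room temperature) after a 16 h, 37 °C compound exposure of MRC-5 lung fibroblasts at 1500 cells/well. Concentration-response AC50 from Hill equation; 0% DMSO, 100% 10 uM staurosporine.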
# [18] = Cellular Toxicity (caspase-3) Mesangial (AID 660);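 note: combined caspase 3 and 7 activity read by Caspase-Glo luminescence; cells exposed to compound for 16 h before the caspase read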
# Summary of the method: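 AC50 values come from Hill-equation fits of caspase 3/7 activation, measured as Caspase-Glo luminescence in human glomerular mesangial cells exposed to compound for 16 h at 37 °C; 100% set by 100 uM tamoxifen.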
# [19] = Cellular Toxicity (caspase-3) SK-N-SH (AID 661)
# Summary of the method: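 Apoptosis readout in SK-N-SH neuroblastoma: Caspase-Glo 3/7 luminescence following 16 hr treatment in complete culture medium. Normalization used DMSO and 10 uM staurosporine controls.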
# [20] = Cellular Toxicity (caspase-3) H-4-II-E (AID 663);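 note: cells exposed to compound for 16 hr before readout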
# Summary of the method: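 Caspase 3/7 activation measured by luminescent aminoluciferin substrate cleavage after 16 hr compound treatment of H-4-II-E cells in complete medium. Increase normalized between DMSO (basal) and 100 uM tamoxifen (100%); Hill-equation AC50 from concentration-response.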
# [21] = Cellular Toxicity (caspase-3) Hek293 (AID 664);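 note: cells exposed to compound for 16 h at 37 °C before readout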
# Summary of the method: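 Apoptosis readout: Caspase-Glo 3/7 signal in human HEK293 cells following 16-hour compound incubation. Responses scaled between DMSO baseline and 100 uM tamoxifen.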
# [22] = Cellular Toxicity (caspase-3) NIH 3T3 (AID 666)
# Summary of the method: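 Activity: caspase-3/7 induction, NIH 3T3 cells, 16 hr treatment at 37°C, luminescent Caspase-Glo detection; AC50 via Hill equation.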
# [23] = Cellular Toxicity (caspase-3) Renal Proximal Tubule (AID 667); conditions: renal proximal tubule cells; at 91.7 µM (top of the series), primary cells freshly taken from rat, solvent-only wells 0%, staurosporine 100% unless noted;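 note: cells exposed to compound for 16 hours at 37 °C before detection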
# Summary of the method: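 AC50 derived by standard Hill fit of concentration-response data, normalized between DMSO basal and 10 uM staurosporine as 100% stimulation. Cells: primary rat kidney proximal tubule, 16 h treatment at 37 °C.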
# [24] = biological target: Cytochrome P450 3A4 (Homo sapiens) (UniProt P08684); experiment: qHTS Assay for Inhibitors and Substrates of Cytochrome P450 3A4 (AID 884); note: potency is the fitted concentration of half-maximal effect; nearly all actives have a fitted effect of over 50% in size
# Sequence of Cytochrome P450 3A4 (Homo sapiens) (P08684 whole entry, looked up): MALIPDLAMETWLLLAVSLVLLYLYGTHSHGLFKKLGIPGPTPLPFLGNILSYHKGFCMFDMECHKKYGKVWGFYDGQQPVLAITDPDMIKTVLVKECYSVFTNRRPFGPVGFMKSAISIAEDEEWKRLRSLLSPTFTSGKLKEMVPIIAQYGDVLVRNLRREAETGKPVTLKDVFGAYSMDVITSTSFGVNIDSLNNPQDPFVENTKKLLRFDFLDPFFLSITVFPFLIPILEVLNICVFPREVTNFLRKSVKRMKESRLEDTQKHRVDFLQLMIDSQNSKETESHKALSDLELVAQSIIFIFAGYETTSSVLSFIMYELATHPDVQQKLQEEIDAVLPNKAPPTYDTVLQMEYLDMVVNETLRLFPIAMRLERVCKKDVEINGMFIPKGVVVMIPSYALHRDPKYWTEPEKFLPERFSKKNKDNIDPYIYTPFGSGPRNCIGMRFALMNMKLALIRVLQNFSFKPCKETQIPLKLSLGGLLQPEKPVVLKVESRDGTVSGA
# Summary of the method: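 Luminescent readout of luciferin produced by CYP3A4 (20 nM) dealkylation of Luciferin-PPXE, 25 uM (its KM). NADPH-driven reaction ran 60 min at RT after 10 min compound preincubation; data scaled to 57 uM ketoconazole as 100% inhibition.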
# [25] = biological target: Cytochrome P450 3A4 (Homo sapiens) (UniProt P08684); experiment: qHTS Assay for Activators of Cytochrome P450 3A4 (AID 885); note: nearly all actives have a fitted effect of over 65% in size
# Summary of the method: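 Luminescent readout of luciferin formed from 25 uM Luciferin-PPXE (KM level) by 20 nM CYP3A4 in 200 mM KPO4, with 60 min NADPH-driven reaction at room temperature after 10 min compound exposure. Ketoconazole (57 uM) defined 100% inhibition.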
# [26] = MultiTox-Fluor Cytotoxicity Assay - LYMP1-001 - Live Cells (AID 947)
# [27] = Cell Viability - LYMP1-002 - Assay at 16 hr (AID 948)
# Summary of the method: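 Seed 2500 LYMP1-002 cells per well in complete medium and hold 5 hr at 37 C. Add compound across a concentration series and incubate 16 hr at 37 C. Add CellTiter-Glo, wait 30 min at room temperature, read luminescence.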
# [28] = MultiTox-Fluor Cytotoxicity Assay - LYMP1-002 - Live Cells (AID 955)
# Summary of the method: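 In this qHTS viability format, lymphoblastoid cells (LYMP1-002, human) received compound for 16 hr at 37 C. Fluorogenic GF-AFC cleavage by viable cells was detected at 405/510 nm after 1 h at room temperature.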
# [29] = MultiTox-Fluor Cytotoxicity Assay - LYMP1-002 - Dead Cells (AID 960); note: nearly all actives have a fitted effect of over 60% in size
# Summary of the method: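 Concentration-dependent increases in membrane-leaked protease activity are quantified in LYMP1-002 cells after 16 hr treatment; values are normalized against DMSO and tetraoctylammonium bromide (15 uM) controls and AC50 derived by Hill modeling.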
# [30] = MultiTox-Fluor Cytotoxicity Assay - LYMP1-003 - Dead Cells (AID 961); note: nearly all actives have a fitted effect of over 70% in size
# Summary of the method: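 Dead-cell protease release, detected as bis-AAF-R110 fluorescence at 485/520 nm, was measured in LYMP1-003 cells after 16 h compound treatment at 37 C. AC50 values came from Hill-modeled qHTS curves normalized to DMSO (0%) and 15 uM tetraoctylammonium bromide (100%).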
# [31] = MultiTox-Fluor Cytotoxicity Assay - LYMP1-003 - Live Cells (AID 962);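 note: cytotoxic hits lower the live-cell protease signal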
# Summary of the method: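 Human lymphoblastoid line LYMP1-003 in complete culture medium, treated 16 hr with titrated compounds. Viable cells quantified via cell-permeant GF-AFC substrate fluorescence; AC50 derived by Hill fitting.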
# [32] = Cell Viability - LYMP2-003 (AID 965);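 note: cells exposed to compounds for 24 h before reading; nearly all actives have a fitted effect of over 50% in size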
# Summary of the method: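 Seed 2500 lymphoblastoid cells/well; incubate 5 hr, 37 C; add compounds; incubate 24 hr, 37 C; add CellTiter-Glo, 30 min RT; read luminescence. AC50 from Hill fit.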
# [33] = Cell Viability - LYMP2-004 (AID 966); note: nearly all actives have a fitted effect of over 65% in size
# Summary of the method: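 Viable-cell number estimated from ATP luminescence (CellTiter-Glo) in 2500 human lymphoblastoid cells/well after 24 hr at 37 C with compound. AC50 fitted to the standard Hill equation.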
# [34] = Cell Viability - LYMP2-005 (AID 967);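 note: cells exposed to compound for 24 h at 37 °C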
# Summary of the method: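 Acute cytotoxicity is scored as a concentration-dependent drop in intracellular ATP in human lymphoblastoid LYMP2-005 cells after 24 h compound treatment. ATP is quantified by luciferase luminescence, and AC50 is derived by Hill-equation modelling.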
# [35] = Cell Viability - LYMP2-009 (AID 968);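 note: cells exposed to compound for 24 h at 37 °C; nearly all actives have a fitted effect of over 55% in size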
# [36] = Cell Viability - LYMP2-011 (AID 969);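 note: cells exposed to compound for 24 hours; nearly all actives have a fitted effect of over 60% in size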
# Summary of the method: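 Cells seeded at 2500 per well rest 5 hr before compound addition, then incubate 24 hr at 37 C. CellTiter-Glo reagent is added for 30 min at room temperature before luminescence detection.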
# [37] = Cell Viability - LYMP2-013 (AID 970);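 note: cells exposed to compound for 24 h at 37 °C; nearly all actives have a fitted effect of over 55% in size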
# Summary of the method: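 In complete culture medium, human lymphoblastoid cells were dosed for 24 hr at 37 C, with tetraoctylammonium bromide (6.4pM to 92 uM) as positive control. Viability reflects luciferase-based ATP signal; AC50 derived from concentration-response curves.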
# [38] = Cell Viability - LYMP2-019 (AID 973);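 note: cells exposed to compound for 24 h at 37 °C; nearly all actives have a fitted effect of over 55% in size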
# Summary of the method: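 AC50 values come from Hill-equation modelling of qHTS concentration-response curves, where viability is measured as luciferase-based ATP luminescence in the lymphoblastoid line after 24 hr compound exposure in complete culture medium.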
# [39] = Cell Viability - LYMP2-021 (AID 974)
# Summary of the method: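 In qHTS format, compounds are tested against 2500 lymphoblastoid cells per well for 24 h; viable cell number is inferred from ATP-driven luciferase light, and Hill-equation fitting yields AC50 values.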
# [40] = Cell Viability - LYMP2-023 (AID 975)
# Summary of the method: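 In this qHTS, ATP-based luciferase luminescence (CellTiter-Glo) is quantified in human lymphoblastoid cells after 24 hr compound treatment at 37 C; tetraoctylammonium bromide serves as positive control. Concentration-response curves are Hill-fitted to give AC50.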
smiles,measurement,setting,value
C[C@H]1CCCC(=O)CCC/C=C/c2cc(O)cc(O)c2C(=O)O1,Potency,[1],> 92 µM
same,Potency,[2],31.1 µM (active) and 40.2 µM (active)
same,Potency,[3],> 92 µM
same,Potency,[4],> 92 µM
same,Potency,[5],59.8 µM (active)
same,outcome,[6],inactive
same,"activity change, negative = cytotoxicity",[7],-95.8% (active) and -87.8% (active)
same,"activity change, negative = cytotoxicity",[8],-105% (active)
same,Potency,[9],inactive
same,Potency,[10],12.6 µM (active) and 31.6 µM (active)
same,"activity change, negative = cytotoxicity",[11],-28.2% [at 91.7 µM]
same,outcome,[12],inactive
same,caspase-3 activation,[13],17.6% and 19.1%
same,outcome,[14],inactive
same,outcome,[15],inactive
same,outcome,[16],inactive
same,outcome,[17],inactive
same,outcome,[18],inactive
same,outcome,[19],inactive
same,outcome,[20],inactive
same,outcome,[21],inactive
same,outcome,[22],inactive
same,caspase-3 activation,[23],5.71% [at 91.7 µM] and 9.28% [at 91.7 µM]
same,Potency,[24],316 nM (active) and 398 nM (active)
same,Potency,[25],inactive
same,Potency,[26],inactive
same,Potency,[27],inactive
same,outcome,[28],inactive
same,Potency,[29],inactive
same,Potency,[30],inactive
same,Potency,[31],inactive
same,Potency,[32],inactive
same,Potency,[33],inactive
same,Potency,[34],inactive
same,Potency,[35],inactive
same,Potency,[36],inactive
same,Potency,[37],inactive
same,Potency,[38],inactive
same,Potency,[39],inactive
same,Potency,[40],inactive
